Drawing on PMC7862700, “An all-to-all approach to the identification of sequence-specific readers for epigenetic DNA modifications on cytosine”, this text covers binding signal for one sequence.

What all share (experiment): DAPPL (digital affinity profiling via proximity ligation, sequencing); 10 mM Tris-HCl pH 7.5, 50 mM NaCl, 1 mM DTT, 4% glycerol, room temperature, 30 min; GST-TFs on glutathione beads, 16-mer random dsDNA library, 0.1% formaldehyde crosslink after washing; high values mean tight binding
The target in one test is T1, FEV (Homo sapiens, UniProt Q99581 1-238).
T1 sequence: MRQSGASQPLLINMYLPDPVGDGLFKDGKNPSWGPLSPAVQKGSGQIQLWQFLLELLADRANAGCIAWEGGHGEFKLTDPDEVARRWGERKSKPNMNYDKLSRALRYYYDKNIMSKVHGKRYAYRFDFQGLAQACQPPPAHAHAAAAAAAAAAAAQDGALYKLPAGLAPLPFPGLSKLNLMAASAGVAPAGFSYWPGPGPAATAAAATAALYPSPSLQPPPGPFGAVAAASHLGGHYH
As to conditions: protein: recombinant; tags: N-terminal GST; dsDNA, one strand shown. The method in brief: (§1)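 Binding signal is defined as a hexamer's read frequency for one factor over its frequency for the tag-only sample. To obtain reads, GST-fused human transcription factors were expressed in yeast, captured on glutathione beads, barcoded with DNA and pooled with that sample. Pools met 200 nmole of a 16-mer random double-stranded DNA library in Tris/NaCl/DTT/glycerol buffer for 30 min at room temperature before washing, 0.1% formaldehyde crosslinking, proximity ligation (BsaI/T4 ligase, 1 h, 37 °C), PCR and Illumina NextSeq500 sequencing.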

The target in the next test is ETV5 (Homo sapiens, UniProt P41161 1-510). Particulars: protein: recombinant; tags: N-terminal GST; dsDNA, one strand shown. The method in brief:
as §1

In another test the target is HSF1 (Homo sapiens, UniProt Q00613 1-529). As to conditions: protein: recombinant; tags: N-terminal GST; chain copies: 3; dsDNA, one strand shown. The method in brief: as §1
Chain of HSF1 (Q00613 whole entry): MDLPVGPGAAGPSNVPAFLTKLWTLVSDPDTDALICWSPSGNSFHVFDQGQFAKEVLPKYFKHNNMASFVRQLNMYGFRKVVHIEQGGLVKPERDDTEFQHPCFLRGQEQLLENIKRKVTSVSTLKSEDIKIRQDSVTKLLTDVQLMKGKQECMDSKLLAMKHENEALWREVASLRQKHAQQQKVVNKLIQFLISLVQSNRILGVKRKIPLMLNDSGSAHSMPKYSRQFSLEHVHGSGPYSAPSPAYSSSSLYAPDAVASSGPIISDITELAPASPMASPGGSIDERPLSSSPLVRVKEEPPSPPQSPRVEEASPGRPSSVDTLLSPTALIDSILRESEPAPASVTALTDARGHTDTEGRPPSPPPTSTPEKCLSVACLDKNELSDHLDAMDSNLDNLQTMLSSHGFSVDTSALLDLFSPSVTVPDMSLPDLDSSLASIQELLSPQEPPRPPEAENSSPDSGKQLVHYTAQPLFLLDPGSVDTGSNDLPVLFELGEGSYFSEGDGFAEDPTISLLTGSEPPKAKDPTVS
Another test has as its target T2, SPIC (Homo sapiens, UniProt Q8N5J4 1-248).
T2 sequence: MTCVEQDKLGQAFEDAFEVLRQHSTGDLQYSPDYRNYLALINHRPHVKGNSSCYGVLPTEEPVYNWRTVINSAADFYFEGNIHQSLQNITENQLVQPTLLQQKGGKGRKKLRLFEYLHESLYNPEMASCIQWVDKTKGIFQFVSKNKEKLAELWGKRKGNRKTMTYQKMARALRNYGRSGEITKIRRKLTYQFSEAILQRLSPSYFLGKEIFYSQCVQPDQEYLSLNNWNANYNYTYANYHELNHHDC
Particulars: protein: recombinant; tags: N-terminal GST; dsDNA, one strand shown. The method in brief: as §1

The target of another test is ELF4 (Homo sapiens, UniProt Q99607 1-663). As to conditions: protein: recombinant; tags: N-terminal GST; dsDNA, one strand shown. The gist of the method: as §1
Chain of ELF4 (Q99607 whole entry): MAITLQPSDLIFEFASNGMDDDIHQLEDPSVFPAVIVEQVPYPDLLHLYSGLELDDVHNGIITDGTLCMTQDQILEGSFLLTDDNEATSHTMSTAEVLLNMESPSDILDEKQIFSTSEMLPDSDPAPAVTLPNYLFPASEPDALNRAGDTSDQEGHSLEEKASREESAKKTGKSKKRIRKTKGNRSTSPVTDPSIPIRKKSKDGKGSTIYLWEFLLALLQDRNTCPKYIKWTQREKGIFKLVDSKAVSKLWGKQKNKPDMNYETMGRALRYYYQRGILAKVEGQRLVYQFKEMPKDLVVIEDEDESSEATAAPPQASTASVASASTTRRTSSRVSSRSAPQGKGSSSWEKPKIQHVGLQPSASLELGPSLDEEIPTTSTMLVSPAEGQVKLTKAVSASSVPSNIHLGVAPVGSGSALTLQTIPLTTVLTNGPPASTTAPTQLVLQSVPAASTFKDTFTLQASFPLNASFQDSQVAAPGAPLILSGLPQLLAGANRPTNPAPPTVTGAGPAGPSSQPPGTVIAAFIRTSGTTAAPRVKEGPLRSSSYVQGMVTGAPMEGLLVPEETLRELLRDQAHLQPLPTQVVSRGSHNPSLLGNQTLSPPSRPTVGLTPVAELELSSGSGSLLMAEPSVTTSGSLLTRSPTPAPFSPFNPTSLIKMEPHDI
The target in the next test is T3, ELK4 (Homo sapiens, UniProt P28324-2 1-405).
T3 sequence: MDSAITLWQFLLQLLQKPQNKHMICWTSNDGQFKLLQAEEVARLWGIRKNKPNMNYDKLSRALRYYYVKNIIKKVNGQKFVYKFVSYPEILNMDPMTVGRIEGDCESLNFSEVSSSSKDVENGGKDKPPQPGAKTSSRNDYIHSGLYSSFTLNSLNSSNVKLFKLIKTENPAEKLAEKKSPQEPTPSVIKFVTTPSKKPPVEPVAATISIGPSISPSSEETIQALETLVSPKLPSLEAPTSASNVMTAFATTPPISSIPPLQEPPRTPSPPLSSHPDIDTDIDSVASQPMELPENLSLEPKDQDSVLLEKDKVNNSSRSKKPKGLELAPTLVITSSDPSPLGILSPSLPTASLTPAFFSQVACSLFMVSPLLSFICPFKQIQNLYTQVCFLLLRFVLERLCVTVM
As to conditions: protein: recombinant; tags: N-terminal GST; dsDNA, one strand shown. The gist of the method: as §1

A further test concerns the target T4, ETV2 (Homo sapiens, UniProt O00321 1-342).
T4 sequence: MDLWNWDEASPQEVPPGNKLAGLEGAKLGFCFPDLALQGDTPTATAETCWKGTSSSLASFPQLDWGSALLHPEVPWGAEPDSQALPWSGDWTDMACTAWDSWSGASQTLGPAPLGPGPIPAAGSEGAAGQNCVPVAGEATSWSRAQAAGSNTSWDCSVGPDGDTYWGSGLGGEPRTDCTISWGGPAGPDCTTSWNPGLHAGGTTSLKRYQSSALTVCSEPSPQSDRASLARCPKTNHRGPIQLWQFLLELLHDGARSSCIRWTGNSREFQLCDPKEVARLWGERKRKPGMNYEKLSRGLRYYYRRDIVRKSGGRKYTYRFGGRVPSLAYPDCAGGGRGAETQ
Particulars: protein: recombinant; tags: N-terminal GST; dsDNA, one strand shown. The gist of the method: as §1

The target of the next test is T5, ELF3 (Homo sapiens, UniProt P78545 1-371).
T5 sequence: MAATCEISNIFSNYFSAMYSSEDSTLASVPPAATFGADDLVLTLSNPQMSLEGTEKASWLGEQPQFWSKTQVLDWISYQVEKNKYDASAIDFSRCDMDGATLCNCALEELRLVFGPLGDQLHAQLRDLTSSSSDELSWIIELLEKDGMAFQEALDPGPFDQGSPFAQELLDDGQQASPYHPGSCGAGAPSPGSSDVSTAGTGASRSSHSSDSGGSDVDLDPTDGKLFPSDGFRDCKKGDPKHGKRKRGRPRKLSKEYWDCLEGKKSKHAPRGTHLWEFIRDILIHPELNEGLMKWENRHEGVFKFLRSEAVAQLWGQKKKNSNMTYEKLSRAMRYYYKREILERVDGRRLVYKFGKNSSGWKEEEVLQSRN
Particulars: protein: recombinant; tags: N-terminal GST; dsDNA, one strand shown. The method in brief:
as §1

For the next test, the target named is CRX (Homo sapiens, UniProt O43186 1-299). Particulars: protein: recombinant; tags: N-terminal GST; dsDNA, one strand shown. The method in brief:
as §1

The target of a further test is ETV1 (Homo sapiens, UniProt P50549 1-477). As to conditions: protein: recombinant; tags: N-terminal GST; dsDNA, one strand shown. The method in brief:
as §1

The target of the next test is T6, ERF (Homo sapiens, UniProt P50548 1-548).
T6 sequence: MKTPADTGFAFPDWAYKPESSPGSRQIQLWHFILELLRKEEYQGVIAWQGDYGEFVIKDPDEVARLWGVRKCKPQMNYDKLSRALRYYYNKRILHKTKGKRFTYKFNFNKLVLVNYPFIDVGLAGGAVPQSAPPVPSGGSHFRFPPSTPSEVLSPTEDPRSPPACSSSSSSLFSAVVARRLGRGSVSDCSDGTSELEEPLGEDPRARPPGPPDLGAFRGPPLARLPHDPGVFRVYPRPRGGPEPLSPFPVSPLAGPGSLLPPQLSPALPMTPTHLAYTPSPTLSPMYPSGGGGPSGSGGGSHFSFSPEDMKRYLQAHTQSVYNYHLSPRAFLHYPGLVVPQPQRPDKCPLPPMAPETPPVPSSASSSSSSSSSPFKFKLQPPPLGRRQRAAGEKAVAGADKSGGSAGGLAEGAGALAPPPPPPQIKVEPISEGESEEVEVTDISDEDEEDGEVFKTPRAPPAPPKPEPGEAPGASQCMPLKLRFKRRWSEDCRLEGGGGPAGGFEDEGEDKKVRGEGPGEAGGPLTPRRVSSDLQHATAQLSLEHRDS
As to conditions: protein: recombinant; tags: N-terminal GST; dsDNA, one strand shown. The gist of the method:
as §1

Another test addresses T7, ETV3L (Homo sapiens, UniProt Q6ZN32 1-361).
T7 sequence: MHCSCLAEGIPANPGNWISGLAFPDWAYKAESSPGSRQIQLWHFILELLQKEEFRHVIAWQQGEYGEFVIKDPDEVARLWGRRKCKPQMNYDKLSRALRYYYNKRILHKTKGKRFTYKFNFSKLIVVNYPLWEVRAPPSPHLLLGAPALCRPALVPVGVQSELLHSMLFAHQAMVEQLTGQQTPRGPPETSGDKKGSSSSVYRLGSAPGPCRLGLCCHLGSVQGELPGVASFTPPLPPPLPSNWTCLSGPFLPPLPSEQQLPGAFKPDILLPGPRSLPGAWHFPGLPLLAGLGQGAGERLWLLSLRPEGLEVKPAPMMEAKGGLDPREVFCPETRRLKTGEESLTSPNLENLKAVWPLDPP
Particulars: protein: recombinant; tags: N-terminal GST; dsDNA, one strand shown. The method in brief:
as §1

The next test addresses T8, ETS2 (Homo sapiens, UniProt P15036 1-469).
T8 sequence: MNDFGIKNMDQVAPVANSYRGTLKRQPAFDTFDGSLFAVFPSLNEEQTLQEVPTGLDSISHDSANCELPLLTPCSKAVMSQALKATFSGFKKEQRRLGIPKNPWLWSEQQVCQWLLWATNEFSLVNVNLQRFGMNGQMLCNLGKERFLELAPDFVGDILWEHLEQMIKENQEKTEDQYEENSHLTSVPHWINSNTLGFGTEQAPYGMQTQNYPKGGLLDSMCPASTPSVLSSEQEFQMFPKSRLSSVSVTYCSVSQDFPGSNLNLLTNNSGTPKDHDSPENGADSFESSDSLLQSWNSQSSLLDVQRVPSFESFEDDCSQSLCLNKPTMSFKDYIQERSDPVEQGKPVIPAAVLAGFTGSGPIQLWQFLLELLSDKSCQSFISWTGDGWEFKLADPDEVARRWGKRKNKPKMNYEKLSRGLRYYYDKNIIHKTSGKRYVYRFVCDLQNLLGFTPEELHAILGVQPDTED
As to conditions: protein: recombinant; tags: N-terminal GST; dsDNA, one strand shown. The method in brief:
as §1

A further test concerns the target T9, SPDEF (Homo sapiens, UniProt O95238 1-335).
T9 sequence: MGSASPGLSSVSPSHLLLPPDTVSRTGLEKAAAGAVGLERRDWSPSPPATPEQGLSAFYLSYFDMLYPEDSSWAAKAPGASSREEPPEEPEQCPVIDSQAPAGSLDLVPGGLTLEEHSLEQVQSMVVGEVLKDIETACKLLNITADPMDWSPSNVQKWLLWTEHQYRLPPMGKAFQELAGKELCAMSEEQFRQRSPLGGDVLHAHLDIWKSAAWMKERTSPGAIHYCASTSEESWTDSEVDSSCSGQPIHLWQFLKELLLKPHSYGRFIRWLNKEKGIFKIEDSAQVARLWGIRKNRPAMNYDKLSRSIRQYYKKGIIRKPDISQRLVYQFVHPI
As to conditions: protein: recombinant; tags: N-terminal GST; dsDNA, one strand shown. The gist of the method:
as §1

In the next test the target is T10, ETV7 (Homo sapiens, UniProt Q9Y603 1-341).
T10 sequence: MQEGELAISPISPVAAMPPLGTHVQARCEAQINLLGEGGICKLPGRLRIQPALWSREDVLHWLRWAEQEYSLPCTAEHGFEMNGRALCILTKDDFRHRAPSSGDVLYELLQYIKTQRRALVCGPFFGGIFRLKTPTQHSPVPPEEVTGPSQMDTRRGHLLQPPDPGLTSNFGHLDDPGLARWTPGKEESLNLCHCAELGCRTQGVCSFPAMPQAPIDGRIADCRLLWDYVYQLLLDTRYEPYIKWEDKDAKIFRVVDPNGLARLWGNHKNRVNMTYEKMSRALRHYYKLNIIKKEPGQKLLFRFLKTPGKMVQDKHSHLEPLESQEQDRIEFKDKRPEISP
As to conditions: protein: recombinant; tags: N-terminal GST; dsDNA, one strand shown. The gist of the method: as §1

A further test deals with T11, ELF5 (Homo sapiens, UniProt Q9UKW6-2 1-255).
T11 sequence: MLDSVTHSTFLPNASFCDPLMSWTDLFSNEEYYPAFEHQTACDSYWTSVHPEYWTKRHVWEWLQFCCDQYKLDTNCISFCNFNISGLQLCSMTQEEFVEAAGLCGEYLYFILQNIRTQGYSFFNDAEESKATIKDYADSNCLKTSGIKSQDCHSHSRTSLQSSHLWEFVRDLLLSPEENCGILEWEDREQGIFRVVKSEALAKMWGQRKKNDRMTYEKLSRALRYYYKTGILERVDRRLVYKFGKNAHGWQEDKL
Particulars: protein: recombinant; tags: N-terminal GST; dsDNA, one strand shown. The gist of the method:
as §1

The next test concerns the target T12, ETV3 (Homo sapiens, UniProt P41162-2 1-143).
T12 sequence: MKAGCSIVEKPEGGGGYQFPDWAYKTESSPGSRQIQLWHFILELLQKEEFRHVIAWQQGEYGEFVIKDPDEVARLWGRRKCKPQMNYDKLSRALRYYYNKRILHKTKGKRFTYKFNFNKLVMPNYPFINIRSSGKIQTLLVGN
As to conditions: protein: recombinant; tags: N-terminal GST; dsDNA, one strand shown. The gist of the method: as §1

The next test has as its target ETV6 (Homo sapiens, UniProt P41212 1-452). Particulars: protein: recombinant; tags: N-terminal GST; dsDNA, one strand shown. The gist of the method:
as §1

Chain of ETV6 (P41212 whole entry): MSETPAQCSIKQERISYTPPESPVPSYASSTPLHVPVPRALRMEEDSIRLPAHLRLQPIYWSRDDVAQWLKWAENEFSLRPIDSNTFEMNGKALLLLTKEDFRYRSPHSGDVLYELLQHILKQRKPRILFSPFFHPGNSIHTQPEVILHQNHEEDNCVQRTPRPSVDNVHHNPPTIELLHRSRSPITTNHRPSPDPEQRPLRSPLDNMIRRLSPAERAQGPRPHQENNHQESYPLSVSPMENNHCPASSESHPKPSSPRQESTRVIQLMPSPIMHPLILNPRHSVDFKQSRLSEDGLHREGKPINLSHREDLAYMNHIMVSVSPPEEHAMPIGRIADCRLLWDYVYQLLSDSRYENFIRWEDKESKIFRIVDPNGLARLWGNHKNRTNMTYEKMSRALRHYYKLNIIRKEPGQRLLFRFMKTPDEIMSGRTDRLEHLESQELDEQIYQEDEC
Chain of CRX (O43186 whole entry): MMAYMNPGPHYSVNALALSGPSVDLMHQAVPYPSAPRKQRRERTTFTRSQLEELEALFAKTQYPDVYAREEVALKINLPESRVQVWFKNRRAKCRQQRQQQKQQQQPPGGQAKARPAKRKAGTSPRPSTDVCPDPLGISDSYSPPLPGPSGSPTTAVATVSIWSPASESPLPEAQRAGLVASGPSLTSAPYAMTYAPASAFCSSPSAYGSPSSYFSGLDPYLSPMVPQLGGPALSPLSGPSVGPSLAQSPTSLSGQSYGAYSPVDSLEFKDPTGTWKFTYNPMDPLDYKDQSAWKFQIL
Chain of ETV1 (P50549 whole entry): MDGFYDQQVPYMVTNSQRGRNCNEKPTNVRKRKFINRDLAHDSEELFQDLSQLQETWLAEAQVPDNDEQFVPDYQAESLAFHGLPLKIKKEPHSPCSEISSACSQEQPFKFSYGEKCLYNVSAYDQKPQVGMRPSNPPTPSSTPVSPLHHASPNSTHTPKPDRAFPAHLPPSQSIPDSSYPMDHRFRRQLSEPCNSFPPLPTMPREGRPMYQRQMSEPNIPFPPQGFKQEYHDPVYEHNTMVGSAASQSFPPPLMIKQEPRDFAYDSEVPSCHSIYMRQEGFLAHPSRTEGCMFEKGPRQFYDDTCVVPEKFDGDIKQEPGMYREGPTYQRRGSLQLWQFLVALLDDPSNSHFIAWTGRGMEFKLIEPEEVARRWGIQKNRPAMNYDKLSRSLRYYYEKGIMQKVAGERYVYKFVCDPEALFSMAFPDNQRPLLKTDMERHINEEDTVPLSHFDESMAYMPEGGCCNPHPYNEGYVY
Chain of ETV5 (P41161 whole entry): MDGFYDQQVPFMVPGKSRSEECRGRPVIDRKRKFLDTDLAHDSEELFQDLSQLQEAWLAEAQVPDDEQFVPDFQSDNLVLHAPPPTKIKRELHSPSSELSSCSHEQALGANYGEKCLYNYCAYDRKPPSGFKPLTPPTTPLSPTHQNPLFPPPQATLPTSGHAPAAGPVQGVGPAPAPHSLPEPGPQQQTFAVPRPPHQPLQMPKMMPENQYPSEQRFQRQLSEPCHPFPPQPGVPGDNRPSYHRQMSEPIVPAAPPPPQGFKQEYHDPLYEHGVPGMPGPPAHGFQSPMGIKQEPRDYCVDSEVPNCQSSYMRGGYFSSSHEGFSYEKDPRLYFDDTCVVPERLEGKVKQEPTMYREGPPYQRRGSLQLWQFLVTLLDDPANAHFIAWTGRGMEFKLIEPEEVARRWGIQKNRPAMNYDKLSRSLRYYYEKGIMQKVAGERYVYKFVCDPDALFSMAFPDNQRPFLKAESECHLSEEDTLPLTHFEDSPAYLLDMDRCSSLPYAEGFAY

Turning to TCGCTA, the binding signal is 1.08 fold enrichment (6-mer frequency, TF over GST control) with FEV; 1.07 fold enrichment (6-mer frequency, TF over GST control) in the test with ETV5; 1.15 fold enrichment (6-mer frequency, TF over GST control) in the test with HSF1; 1.06 fold enrichment (6-mer frequency, TF over GST control) with SPIC; 1.11 fold enrichment (6-mer frequency, TF over GST control) in the test with ELF4; 1.16 fold enrichment (6-mer frequency, TF over GST control) with ELK4. The binding signal with ETV2 was 1.24 fold enrichment (6-mer frequency, TF over GST control); with ELF3 it was 1.03 fold enrichment (6-mer frequency, TF over GST control); in the test with CRX, 1.12 fold enrichment (6-mer frequency, TF over GST control); in the test with ETV1, 1.08 fold enrichment (6-mer frequency, TF over GST control); with ERF, 1.16 fold enrichment (6-mer frequency, TF over GST control); in the test with ETV3L it was 1.09 fold enrichment (6-mer frequency, TF over GST control). In addition, the binding signal in the test with ETS2 is 1.06 fold enrichment (6-mer frequency, TF over GST control); in the test with SPDEF, 1.03 fold enrichment (6-mer frequency, TF over GST control); in the test with ETV7 it was 1.12 fold enrichment (6-mer frequency, TF over GST control); with ELF5, 1.06 fold enrichment (6-mer frequency, TF over GST control); in the test with ETV3 it was 1.01 fold enrichment (6-mer frequency, TF over GST control); in the test with ETV6, 1.04 fold enrichment (6-mer frequency, TF over GST control).
